Experimental data taken from paper PMC7862700, “An all-to-all approach to the identification of sequence-specific readers for epigenetic DNA modifications on cytosine”.

Columns and labels:
Experiment in all cases: DAPPL (digital affinity profiling via proximity ligation, sequencing); 10 mM Tris-HCl pH 7.5, 50 mM NaCl, 1 mM DTT, 4% glycerol, room temperature, 30 min; GST-TFs on glutathione beads, 16-mer random dsDNA library, 0.1% formaldehyde crosslink after washing; high values mean tight binding
FEV = target: T1, FEV (Homo sapiens, UniProt Q99581 1-238); conditions: protein: recombinant; tags: N-terminal GST; dsDNA, one strand shown
T1 sequence: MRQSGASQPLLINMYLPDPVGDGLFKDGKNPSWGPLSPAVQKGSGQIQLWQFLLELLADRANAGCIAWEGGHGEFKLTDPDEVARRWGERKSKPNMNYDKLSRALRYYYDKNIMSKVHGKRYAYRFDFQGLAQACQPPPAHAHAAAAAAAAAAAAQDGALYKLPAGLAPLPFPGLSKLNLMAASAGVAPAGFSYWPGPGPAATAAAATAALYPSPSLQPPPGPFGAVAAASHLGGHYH
Method in brief: (§1)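 The binding signal reported is, for every hexamer, its read frequency for a factor over its read frequency for the tag-only sample. Reads came from pools of yeast-expressed, GST-fused human transcription factors on glutathione beads, barcoded with DNA and mixed with that sample, which were incubated with 200 nmole of a random double-stranded 16-mer DNA library in Tris/NaCl/DTT/glycerol buffer at room temperature for 30 min. After washing, the pools were crosslinked with 0.1% formaldehyde, proximity-ligated with BsaI/T4 ligase for 1 h at 37 °C, PCR-amplified and sequenced on an Illumina NextSeq500.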

ETV5 = ETV5 (Homo sapiens, UniProt P41161 1-510); conditions: protein: recombinant; tags: N-terminal GST; dsDNA, one strand shown
ETV5, sequence (P41161 whole entry): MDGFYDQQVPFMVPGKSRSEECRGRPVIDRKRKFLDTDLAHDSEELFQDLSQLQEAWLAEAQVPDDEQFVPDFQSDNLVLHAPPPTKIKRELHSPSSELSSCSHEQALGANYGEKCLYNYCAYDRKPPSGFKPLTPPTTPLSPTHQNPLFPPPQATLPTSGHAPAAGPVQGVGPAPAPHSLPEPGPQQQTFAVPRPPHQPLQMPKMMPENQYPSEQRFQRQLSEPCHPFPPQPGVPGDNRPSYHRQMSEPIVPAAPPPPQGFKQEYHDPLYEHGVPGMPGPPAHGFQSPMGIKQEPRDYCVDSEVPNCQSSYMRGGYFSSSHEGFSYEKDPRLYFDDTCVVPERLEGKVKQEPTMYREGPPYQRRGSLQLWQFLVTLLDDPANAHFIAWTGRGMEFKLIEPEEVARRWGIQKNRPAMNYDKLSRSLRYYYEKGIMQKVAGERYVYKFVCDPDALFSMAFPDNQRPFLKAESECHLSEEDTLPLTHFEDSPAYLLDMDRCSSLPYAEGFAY
Method in brief: as §1

HSF1 = HSF1 (Homo sapiens, UniProt Q00613 1-529); conditions: protein: recombinant; tags: N-terminal GST; chain copies: 3; dsDNA, one strand shown
HSF1, sequence (Q00613 whole entry): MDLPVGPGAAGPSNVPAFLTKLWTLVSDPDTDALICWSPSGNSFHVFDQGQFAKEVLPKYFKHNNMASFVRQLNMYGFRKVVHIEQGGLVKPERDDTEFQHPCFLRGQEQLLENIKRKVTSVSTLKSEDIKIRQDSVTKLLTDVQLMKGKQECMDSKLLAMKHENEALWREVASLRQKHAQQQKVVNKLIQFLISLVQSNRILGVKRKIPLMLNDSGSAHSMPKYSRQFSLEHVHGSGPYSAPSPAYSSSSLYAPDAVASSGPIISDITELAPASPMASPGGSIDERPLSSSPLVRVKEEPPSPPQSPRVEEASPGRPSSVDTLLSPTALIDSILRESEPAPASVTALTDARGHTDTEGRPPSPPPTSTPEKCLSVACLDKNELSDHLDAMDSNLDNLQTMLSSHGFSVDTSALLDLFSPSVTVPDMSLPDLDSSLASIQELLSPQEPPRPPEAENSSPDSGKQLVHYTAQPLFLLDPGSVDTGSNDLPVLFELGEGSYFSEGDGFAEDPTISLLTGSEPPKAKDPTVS
Method in brief: as §1

SPIC = target: T2, SPIC (Homo sapiens, UniProt Q8N5J4 1-248); conditions: protein: recombinant; tags: N-terminal GST; dsDNA, one strand shown
T2 sequence: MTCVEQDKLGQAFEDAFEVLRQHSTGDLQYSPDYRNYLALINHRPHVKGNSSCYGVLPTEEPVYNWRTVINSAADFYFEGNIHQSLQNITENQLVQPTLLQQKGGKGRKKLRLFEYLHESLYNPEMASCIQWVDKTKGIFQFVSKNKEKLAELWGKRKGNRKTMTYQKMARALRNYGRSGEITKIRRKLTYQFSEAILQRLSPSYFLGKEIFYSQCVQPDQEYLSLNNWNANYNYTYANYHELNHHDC
Method in brief: as §1

ELF4 = ELF4 (Homo sapiens, UniProt Q99607 1-663); conditions: protein: recombinant; tags: N-terminal GST; dsDNA, one strand shown
ELF4, sequence (Q99607 whole entry): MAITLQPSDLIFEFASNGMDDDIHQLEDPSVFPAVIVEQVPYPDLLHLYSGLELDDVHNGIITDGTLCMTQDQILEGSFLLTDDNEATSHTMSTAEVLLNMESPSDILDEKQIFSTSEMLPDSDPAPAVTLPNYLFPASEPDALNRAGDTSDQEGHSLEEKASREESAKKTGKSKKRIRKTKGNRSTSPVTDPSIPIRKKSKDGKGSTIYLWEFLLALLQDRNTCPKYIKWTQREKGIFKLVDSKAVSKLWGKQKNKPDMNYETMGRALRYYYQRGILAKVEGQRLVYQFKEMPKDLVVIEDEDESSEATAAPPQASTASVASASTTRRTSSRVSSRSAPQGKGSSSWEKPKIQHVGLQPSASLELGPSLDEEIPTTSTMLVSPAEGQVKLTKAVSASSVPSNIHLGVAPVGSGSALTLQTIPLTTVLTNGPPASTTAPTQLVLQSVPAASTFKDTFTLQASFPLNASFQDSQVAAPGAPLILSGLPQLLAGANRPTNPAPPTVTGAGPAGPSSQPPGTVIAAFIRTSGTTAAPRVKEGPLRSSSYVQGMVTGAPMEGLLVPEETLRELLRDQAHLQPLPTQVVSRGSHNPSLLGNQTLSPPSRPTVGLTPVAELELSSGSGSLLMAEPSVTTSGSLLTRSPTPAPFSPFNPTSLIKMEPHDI
Method in brief: as §1

ELK4 = target: T3, ELK4 (Homo sapiens, UniProt P28324-2 1-405); conditions: protein: recombinant; tags: N-terminal GST; dsDNA, one strand shown
T3 sequence: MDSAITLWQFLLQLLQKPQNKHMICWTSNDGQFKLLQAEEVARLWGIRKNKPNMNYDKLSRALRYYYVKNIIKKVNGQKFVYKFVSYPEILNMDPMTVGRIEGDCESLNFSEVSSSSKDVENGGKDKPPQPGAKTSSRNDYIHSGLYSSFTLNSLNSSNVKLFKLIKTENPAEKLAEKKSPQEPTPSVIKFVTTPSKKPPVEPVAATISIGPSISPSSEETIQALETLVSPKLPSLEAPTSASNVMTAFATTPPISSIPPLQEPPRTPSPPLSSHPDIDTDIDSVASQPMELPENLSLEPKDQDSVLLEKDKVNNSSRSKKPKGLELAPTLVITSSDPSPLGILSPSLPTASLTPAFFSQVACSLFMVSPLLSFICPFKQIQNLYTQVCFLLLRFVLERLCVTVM
Method in brief: as §1

ETV2 = target: T4, ETV2 (Homo sapiens, UniProt O00321 1-342); conditions: protein: recombinant; tags: N-terminal GST; dsDNA, one strand shown
T4 sequence: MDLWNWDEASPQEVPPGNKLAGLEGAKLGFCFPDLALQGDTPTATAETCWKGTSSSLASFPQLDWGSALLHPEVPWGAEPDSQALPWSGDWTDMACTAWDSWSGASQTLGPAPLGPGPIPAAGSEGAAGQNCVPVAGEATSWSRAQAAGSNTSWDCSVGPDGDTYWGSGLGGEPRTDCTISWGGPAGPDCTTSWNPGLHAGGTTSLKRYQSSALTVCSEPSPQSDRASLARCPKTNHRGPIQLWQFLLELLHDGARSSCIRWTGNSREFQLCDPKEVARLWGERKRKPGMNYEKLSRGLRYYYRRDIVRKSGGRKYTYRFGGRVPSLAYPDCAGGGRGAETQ
Method in brief: as §1

ELF3 = target: T5, ELF3 (Homo sapiens, UniProt P78545 1-371); conditions: protein: recombinant; tags: N-terminal GST; dsDNA, one strand shown
T5 sequence: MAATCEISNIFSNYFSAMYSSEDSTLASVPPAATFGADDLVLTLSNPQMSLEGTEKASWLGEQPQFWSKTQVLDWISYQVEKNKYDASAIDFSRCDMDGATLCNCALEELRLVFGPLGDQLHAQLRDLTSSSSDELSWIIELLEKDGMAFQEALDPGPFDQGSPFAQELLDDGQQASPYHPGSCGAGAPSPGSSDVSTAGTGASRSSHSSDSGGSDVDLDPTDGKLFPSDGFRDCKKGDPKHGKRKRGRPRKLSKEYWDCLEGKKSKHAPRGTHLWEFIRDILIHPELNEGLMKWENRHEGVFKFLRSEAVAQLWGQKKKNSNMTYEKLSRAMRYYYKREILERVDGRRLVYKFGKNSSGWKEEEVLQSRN
Method in brief: as §1

ETV1 = ETV1 (Homo sapiens, UniProt P50549 1-477); conditions: protein: recombinant; tags: N-terminal GST; dsDNA, one strand shown
ETV1, sequence (P50549 whole entry): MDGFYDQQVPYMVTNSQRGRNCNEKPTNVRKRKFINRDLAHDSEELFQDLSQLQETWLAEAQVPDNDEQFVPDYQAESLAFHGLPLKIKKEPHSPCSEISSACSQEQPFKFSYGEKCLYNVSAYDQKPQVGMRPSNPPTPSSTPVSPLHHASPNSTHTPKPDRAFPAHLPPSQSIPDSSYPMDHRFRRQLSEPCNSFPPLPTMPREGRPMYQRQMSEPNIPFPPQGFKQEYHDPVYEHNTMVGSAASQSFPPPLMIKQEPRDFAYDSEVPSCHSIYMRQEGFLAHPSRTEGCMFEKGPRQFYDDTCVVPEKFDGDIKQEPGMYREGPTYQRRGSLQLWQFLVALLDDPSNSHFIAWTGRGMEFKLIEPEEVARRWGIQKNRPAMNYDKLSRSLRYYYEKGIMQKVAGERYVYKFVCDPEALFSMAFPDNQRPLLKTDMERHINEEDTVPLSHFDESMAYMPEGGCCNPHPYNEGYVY
Method in brief: as §1

ERF = target: T6, ERF (Homo sapiens, UniProt P50548 1-548); conditions: protein: recombinant; tags: N-terminal GST; dsDNA, one strand shown
T6 sequence: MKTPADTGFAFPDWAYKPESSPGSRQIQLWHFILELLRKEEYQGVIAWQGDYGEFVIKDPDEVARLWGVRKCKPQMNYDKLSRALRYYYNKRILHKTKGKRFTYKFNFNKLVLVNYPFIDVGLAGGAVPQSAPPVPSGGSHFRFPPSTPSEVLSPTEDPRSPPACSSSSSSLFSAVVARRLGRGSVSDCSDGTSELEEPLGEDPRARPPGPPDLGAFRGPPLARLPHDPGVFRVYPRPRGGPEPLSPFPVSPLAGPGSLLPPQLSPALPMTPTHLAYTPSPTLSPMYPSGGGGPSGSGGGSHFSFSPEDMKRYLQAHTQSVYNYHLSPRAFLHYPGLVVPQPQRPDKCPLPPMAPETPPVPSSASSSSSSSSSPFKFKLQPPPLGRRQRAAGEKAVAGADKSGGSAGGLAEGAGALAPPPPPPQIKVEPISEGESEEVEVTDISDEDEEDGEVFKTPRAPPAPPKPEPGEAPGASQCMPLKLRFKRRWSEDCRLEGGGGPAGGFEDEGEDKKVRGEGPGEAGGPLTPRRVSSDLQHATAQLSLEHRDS
Method in brief: as §1

ETV3L = target: T7, ETV3L (Homo sapiens, UniProt Q6ZN32 1-361); conditions: protein: recombinant; tags: N-terminal GST; dsDNA, one strand shown
T7 sequence: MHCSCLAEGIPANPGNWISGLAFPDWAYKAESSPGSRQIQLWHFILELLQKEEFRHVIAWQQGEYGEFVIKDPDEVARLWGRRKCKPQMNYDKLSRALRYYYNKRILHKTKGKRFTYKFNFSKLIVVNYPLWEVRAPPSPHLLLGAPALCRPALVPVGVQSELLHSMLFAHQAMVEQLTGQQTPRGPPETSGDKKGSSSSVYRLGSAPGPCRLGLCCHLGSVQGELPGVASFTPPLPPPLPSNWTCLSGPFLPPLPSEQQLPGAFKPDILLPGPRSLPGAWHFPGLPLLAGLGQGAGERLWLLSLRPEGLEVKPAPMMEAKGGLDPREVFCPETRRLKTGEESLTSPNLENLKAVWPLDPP
Method in brief: as §1

ETS2 = target: T8, ETS2 (Homo sapiens, UniProt P15036 1-469); conditions: protein: recombinant; tags: N-terminal GST; dsDNA, one strand shown
T8 sequence: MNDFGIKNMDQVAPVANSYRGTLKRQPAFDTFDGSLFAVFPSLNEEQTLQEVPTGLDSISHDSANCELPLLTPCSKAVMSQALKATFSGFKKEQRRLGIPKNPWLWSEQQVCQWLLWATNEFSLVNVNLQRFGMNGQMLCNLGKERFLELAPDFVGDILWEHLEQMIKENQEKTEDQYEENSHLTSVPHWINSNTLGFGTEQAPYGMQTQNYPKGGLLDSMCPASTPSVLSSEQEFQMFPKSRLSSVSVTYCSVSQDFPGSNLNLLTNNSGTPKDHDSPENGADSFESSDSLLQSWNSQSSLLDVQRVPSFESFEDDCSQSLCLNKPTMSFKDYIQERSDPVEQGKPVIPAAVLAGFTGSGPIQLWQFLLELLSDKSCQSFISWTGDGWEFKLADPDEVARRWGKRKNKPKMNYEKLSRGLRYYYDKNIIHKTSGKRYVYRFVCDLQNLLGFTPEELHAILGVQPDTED
Method in brief: as §1

SPDEF = target: T9, SPDEF (Homo sapiens, UniProt O95238 1-335); conditions: protein: recombinant; tags: N-terminal GST; dsDNA, one strand shown
T9 sequence: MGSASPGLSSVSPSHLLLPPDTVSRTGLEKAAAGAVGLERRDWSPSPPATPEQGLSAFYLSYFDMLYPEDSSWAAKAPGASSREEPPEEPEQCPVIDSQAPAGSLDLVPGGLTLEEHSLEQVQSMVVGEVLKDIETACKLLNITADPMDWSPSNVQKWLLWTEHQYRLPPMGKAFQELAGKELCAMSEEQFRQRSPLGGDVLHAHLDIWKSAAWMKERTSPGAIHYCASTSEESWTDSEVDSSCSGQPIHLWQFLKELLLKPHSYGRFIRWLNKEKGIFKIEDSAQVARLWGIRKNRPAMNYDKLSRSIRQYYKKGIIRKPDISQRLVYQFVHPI
Method in brief: as §1

ETV7 = target: T10, ETV7 (Homo sapiens, UniProt Q9Y603 1-341); conditions: protein: recombinant; tags: N-terminal GST; dsDNA, one strand shown
T10 sequence: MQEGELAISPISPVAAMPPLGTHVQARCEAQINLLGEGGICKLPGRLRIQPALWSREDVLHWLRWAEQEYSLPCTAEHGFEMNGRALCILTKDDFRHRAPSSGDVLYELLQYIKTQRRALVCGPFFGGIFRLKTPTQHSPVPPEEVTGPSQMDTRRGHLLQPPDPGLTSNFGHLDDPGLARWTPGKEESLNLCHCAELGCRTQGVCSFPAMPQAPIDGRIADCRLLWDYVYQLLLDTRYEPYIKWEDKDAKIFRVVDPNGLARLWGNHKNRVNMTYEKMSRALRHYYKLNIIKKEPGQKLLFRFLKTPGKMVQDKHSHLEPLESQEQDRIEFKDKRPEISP
Method in brief: as §1

ELF5 = target: T11, ELF5 (Homo sapiens, UniProt Q9UKW6-2 1-255); conditions: protein: recombinant; tags: N-terminal GST; dsDNA, one strand shown
T11 sequence: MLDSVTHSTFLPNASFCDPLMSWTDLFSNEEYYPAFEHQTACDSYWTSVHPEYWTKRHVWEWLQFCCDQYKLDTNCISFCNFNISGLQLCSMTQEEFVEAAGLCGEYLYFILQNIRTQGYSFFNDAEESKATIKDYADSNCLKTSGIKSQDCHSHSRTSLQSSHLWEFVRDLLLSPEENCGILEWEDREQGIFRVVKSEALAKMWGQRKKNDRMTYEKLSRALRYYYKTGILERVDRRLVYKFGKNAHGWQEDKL
Method in brief: as §1

ETV3 = target: T12, ETV3 (Homo sapiens, UniProt P41162-2 1-143); conditions: protein: recombinant; tags: N-terminal GST; dsDNA, one strand shown
T12 sequence: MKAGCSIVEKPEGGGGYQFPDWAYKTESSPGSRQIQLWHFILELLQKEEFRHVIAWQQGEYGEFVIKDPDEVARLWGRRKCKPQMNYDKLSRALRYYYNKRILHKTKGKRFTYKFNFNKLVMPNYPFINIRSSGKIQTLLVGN
Method in brief: as §1

ETV6 = ETV6 (Homo sapiens, UniProt P41212 1-452); conditions: protein: recombinant; tags: N-terminal GST; dsDNA, one strand shown
ETV6, sequence (P41212 whole entry): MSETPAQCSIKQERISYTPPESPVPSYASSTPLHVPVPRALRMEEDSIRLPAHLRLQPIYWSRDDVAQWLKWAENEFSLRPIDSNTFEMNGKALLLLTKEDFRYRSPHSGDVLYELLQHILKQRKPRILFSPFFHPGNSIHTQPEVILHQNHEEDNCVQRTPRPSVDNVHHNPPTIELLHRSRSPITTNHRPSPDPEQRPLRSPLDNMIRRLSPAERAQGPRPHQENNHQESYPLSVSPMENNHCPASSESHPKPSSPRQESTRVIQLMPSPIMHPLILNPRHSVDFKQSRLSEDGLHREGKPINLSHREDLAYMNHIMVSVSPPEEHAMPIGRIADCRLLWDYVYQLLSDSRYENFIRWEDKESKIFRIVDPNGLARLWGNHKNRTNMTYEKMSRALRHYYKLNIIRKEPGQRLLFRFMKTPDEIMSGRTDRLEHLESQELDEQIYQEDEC
Method in brief: as §1

TCTGTC
binding signal (FEV): 1.13 fold enrichment (6-mer frequency, TF over GST control)
binding signal (ETV5): 1.18 fold enrichment (6-mer frequency, TF over GST control)
binding signal (HSF1): 1.07 fold enrichment (6-mer frequency, TF over GST control)
binding signal (SPIC): 1.3 fold enrichment (6-mer frequency, TF over GST control)
binding signal (ELF4): 1.13 fold enrichment (6-mer frequency, TF over GST control)
binding signal (ELK4): 1.27 fold enrichment (6-mer frequency, TF over GST control)
binding signal (ETV2): 1.19 fold enrichment (6-mer frequency, TF over GST control)
binding signal (ELF3): 1.19 fold enrichment (6-mer frequency, TF over GST control)
binding signal (ETV1): 1.23 fold enrichment (6-mer frequency, TF over GST control)
binding signal (ERF): 1.31 fold enrichment (6-mer frequency, TF over GST control)
binding signal (ETV3L): 1.19 fold enrichment (6-mer frequency, TF over GST control)
binding signal (ETS2): 1.23 fold enrichment (6-mer frequency, TF over GST control)
binding signal (SPDEF): 1.15 fold enrichment (6-mer frequency, TF over GST control)
binding signal (ETV7): 1.14 fold enrichment (6-mer frequency, TF over GST control)
binding signal (ELF5): 1.16 fold enrichment (6-mer frequency, TF over GST control)
binding signal (ETV3): 1.05 fold enrichment (6-mer frequency, TF over GST control)
binding signal (ETV6): 1.23 fold enrichment (6-mer frequency, TF over GST control)
